# Compounds without any hit were thinned out: in the full panel of roughly 83,000, 20% have a hit.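 Interpretation: 100, growth as untreated; towards 0, rising growth inhibition; 0, no net growth; 0 to -100, cell death. Compounds scoring below 10 were considered active.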 Unmarked numbers belong to inactive results. Active and inactive are the calls of the source.
# Assays:
# Assay in all cases: NCI-60 one-dose screen, 48 h (100 = growth as untreated, 0 = no growth, -100 = all killed)
# Details in all cases: 10 µM unless noted
# HCT-15 colon = test system: HCT-15 colon
# SNB-75 CNS = test system: SNB-75 CNS
# SNB-19 CNS = test system: SNB-19 CNS
# U251 CNS = test system: U251 CNS
# SK-MEL-5 melanoma = test system: SK-MEL-5 melanoma
# UACC-62 melanoma = test system: UACC-62 melanoma
# SK-MEL-28 melanoma = test system: SK-MEL-28 melanoma
# SK-MEL-2 melanoma = test system: SK-MEL-2 melanoma
# EKVX NSCLC = test system: EKVX NSCLC
# SN12C renal = test system: SN12C renal
# UO-31 renal = test system: UO-31 renal
# TK-10 renal = test system: TK-10 renal
# ACHN renal = test system: ACHN renal
# CAKI-1 renal = test system: CAKI-1 renal
# CCRF-CEM leukemia = test system: CCRF-CEM leukemia
# MOLT-4 leukemia = test system: MOLT-4 leukemia
# PC-3 prostate = test system: PC-3 prostate
# LOX IMVI melanoma = test system: LOX IMVI melanoma
# A498 renal = test system: A498 renal
# HT29 colon = test system: HT29 colon
SMILES,growth (HCT-15 colon),growth (SNB-75 CNS),growth (SNB-19 CNS),growth (U251 CNS),growth (SK-MEL-5 melanoma),growth (UACC-62 melanoma),growth (SK-MEL-28 melanoma),growth (SK-MEL-2 melanoma),growth (EKVX NSCLC),growth (SN12C renal),growth (UO-31 renal),growth (TK-10 renal),growth (ACHN renal),growth (CAKI-1 renal),growth (CCRF-CEM leukemia),growth (MOLT-4 leukemia),growth (PC-3 prostate),growth (LOX IMVI melanoma),growth (A498 renal),growth (HT29 colon)
COc1ccc(S(=O)(=O)N2CCCCC2)cc1NC(=O)c1[nH]c(C)c2c1CCCCC2=O,5.16% (active),5.25% (active),36.1%,23.4%,-24.4% (active),14.5%,48.1%,19.6%,33.9%,34.9%,9.67% (active),1.34% (active),19.8%,11.4%,42%,36.6%,–,–,–,–
NC(=NCCCC1(c2ccccc2)CCCC1)Nc1ccc(Cl)cc1,28.9%,41.1%,55.9%,-26.6% (active),–,–,–,35.3%,78.4%,–,58.5%,71.1%,34.7%,64.9%,4.14% (active),-0.285% (active),43.3%,-50% (active),83.1%,–
CCCCCCCCCCCCC[N+](C)(C)Cc1ccccc1,64.7%,-52.9% (active),-60.7% (active),7.89% (active),–,-83.9% (active),-57% (active),–,3.49% (active),-55.7% (active),43.6%,-59.5% (active),16.8%,76.5%,-14.8% (active),-10.1% (active),-23.7% (active),–,–,–
O=C1NC(=S)NC(=O)C1CC(=O)n1c(-c2ccccc2)nc2ccccc21,94.3%,66.5%,94.8%,–,98.5%,94.9%,112%,–,82.4%,95.8%,73.5%,143%,86.6%,77.2%,110%,99.9%,97.7%,–,89%,106%
CN(C)CCN1C(=O)c2cccc3c(N)ccc(c23)C1=O,–,56.9%,27.3%,22.5%,-21.8% (active),33.1%,71.2%,19.6%,30.5%,33.6%,26.8%,58.9%,12.8%,-7.49% (active),10.5%,1.9% (active),–,5.28% (active),65.6%,13.5%
O=C1c2cc3c(cc2-c2c1c1ccc(F)cc1c(=O)n2CCCNCCO)OCO3,–,-98.5% (active),-21.9% (active),-82.8% (active),–,-60.5% (active),-13.8% (active),-46.1% (active),-14% (active),-60.4% (active),-72.2% (active),-18.9% (active),-52.7% (active),-7.53% (active),0.848% (active),-25% (active),-41.9% (active),-88.3% (active),-95.9% (active),-74.3% (active)
COc1ccc(/C=C(\C#N)C(=O)Nc2cccc(Nc3nc(SC)nc(-c4cccc([N+](=O)[O-])c4)c3C#N)c2)cc1OC,–,92%,104%,–,94.8%,97%,105%,113%,88.2%,96.5%,88.3%,176%,93.8%,92.7%,87.7%,93.1%,94.8%,97.6%,102%,113%
CCOC(=O)c1sc2nc(-c3cccc(O)c3)nc(N3CCOCC3)c2c1C,–,21.1%,69.2%,58.5%,52.7%,71.8%,63.7%,78.9%,36.1%,50.7%,25.4%,79.1%,58.3%,72.3%,42.2%,29.1%,–,57.3%,97.8%,98.2%
Cc1ccc(-c2onc3c(=O)[nH]nc(-c4ccccc4)c23)cc1,–,10.1%,31.3%,20.3%,–,44.8%,66.9%,25.6%,39%,37.4%,47.7%,55%,56.9%,33.9%,20.5%,26%,25.8%,–,30%,-3.08% (active)
COc1ccc(-c2cc(=O)c3c(OC)c4ccoc4cc3o2)cc1,–,104%,82.4%,92.5%,–,98.4%,118%,131%,86.3%,93.8%,90.7%,108%,102%,103%,–,84.7%,86.1%,95.1%,121%,82.1%
COc1cccc(-c2nn(C(C)(C)C)cc2-c2ccnc(NCCCNS(=O)(=O)c3cccc4ccccc34)c2)c1,–,71.2%,100%,–,100%,108%,112%,111%,98.9%,103%,91.1%,101%,107%,96.6%,102%,–,106%,99.8%,76.9%,103%
NC(=O)c1cc(Br)ccc1NC(=O)/C=C/c1ccccc1,–,-7.05% (active),47.2%,28.7%,12.2%,43%,42.2%,47.7%,46.4%,48.3%,37.7%,98.7%,64.4%,53.2%,–,36.8%,–,52.1%,59.7%,–
O=C1Nc2ccc(Br)cc2C12Oc1ccccc1C1CC(c3ccc(F)cc3)=NN12 (stereo unspecified),–,86%,90.6%,90.9%,93.3%,84.6%,105%,98.1%,85.5%,93.3%,65.6%,121%,91%,78.7%,–,74.8%,–,91.9%,102%,93.7%
Cc1ccc(C(SCC(N)C(=O)O)(c2ccccc2)c2ccc(C)cc2)cc1 (stereo unspecified),–,16.8%,36.5%,7.96% (active),16.7%,13.6%,30%,-24.4% (active),43.1%,29.9%,38.6%,60.7%,56.3%,–,6.28% (active),13.8%,–,41.7%,29%,1.66% (active)
Cc1cc(N2CCN(c3ccnc4cc(Cl)ccc34)CC2)nc(NC2CCCCC2)n1,–,58.2%,56.6%,30.7%,–,-48.7% (active),23.9%,33.1%,–,47.2%,6.25% (active),48.8%,40.6%,37.7%,1.71% (active),-14.9% (active),22.2%,–,-2.63% (active),6.72% (active)
O=C(COc1ccc(-c2nc3cc(Cl)c(Cl)cc3[nH]2)cc1)N=Nc1c(O)[nH]c2ccccc12,–,-73.8% (active),-35.9% (active),-86.3% (active),–,1.75% (active),-49.1% (active),14.6%,–,-27.1% (active),99.7%,22.8%,25.6%,38.5%,16.1%,27%,-50.6% (active),6.14% (active),–,4.49% (active)
CCOc1cc2c(cc1OCC)C(c1cc(OC)c(O)cc1Cl)NCC2 (stereo unspecified),–,82.2%,103%,84.1%,88.6%,99.8%,99.9%,113%,–,96.7%,70.1%,88.2%,94.6%,115%,108%,112%,–,89.6%,93.7%,56.9%
O=C1NC(=Nc2ccc(O)cc2)S/C1=C\c1cccc(Cl)c1,–,70.9%,73.5%,59.3%,70.6%,80.9%,94.7%,109%,84.2%,82%,42.5%,97.3%,84.5%,70%,27.1%,–,–,53.4%,50.1%,–

# Reference: PubChem BioAssay (NCI)
